Screens (PubChem BioAssay)
The sample as a whole holds a higher share of hits than the screen did.
Shiga toxin inh: Shiga toxin inhibition; Vero cells, Shiga toxin protein synthesis inhibition reporter; inhibition, % at 38.7 µM; 9.2% of 290,000 active; AID 2315; in the data active = inhibition mostly above about 28%, no sharp cut-off; inactive = mostly below about 43%; note: 0% is about no effect
CHX counter: counter-screen hit for Shiga toxin inhibitors, cycloheximide; cell reporter, cycloheximide protein synthesis inhibition counterscreen; 12% of 300,000 active; max response, %; in the data active = max response mostly above about 13%, no sharp cut-off; inactive = mostly below about 14%; note: read at 38.3 µM for the half of the compounds with a filed dose; 0% is about no effect
Tb PYK inh: inhibitors of Trypanosoma brucei pyruvate kinase; Q57TT1; TbPYK enzyme, Kinase-Glo Plus ATP luminescence, 45 min; Potency, µM (highest dose often 76.8 µM), for the others: top-dose activity, negative = inhibition, usual class: inhibitors; 0.12% of 410,000 active; AID 624173; note: potency is the fitted concentration of half-maximal effect; % is set by controls: 0 for no effect and ±100 for the full control effect; nearly all actives have a fitted effect of over 50% in size
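Glycolytic pyruvate kinase of T. brucei was incubated with substrate, test compound and 130 uM ADP for 45 minutes at room temperature. Luminescent Kinase-Glo Plus signal was measured after 10 minutes.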
LmPK inh: LmPK (Leishmania mexicana) enzyme inhibition | Q27686 | purified LmPK, Kinase-Glo ATP luminescence, 1 h | Potency, µM (titrated, usually from 57.5 µM), without a hit: at the highest dose activity change, negative = inhibition, hits mostly inhibitors | 0.37% of 290,000 active | AID 1721; note: potency is the fitted concentration of half-maximal effect; % is set by controls: 0 for no effect and ±100 for the full control effect
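Kinase-Glo luminescence read after 1 h RT reaction of 0.1 nM LmPK with 0.5 mM PEP and 0.1 mM ADP. Activity scaled between uninhibited and enzyme-free controls.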
Sm TGR inh: S. mansoni TGR enzyme inhibition. Q962Y6. purified TGR, DTNB reduction, TNB absorbance 405 nm. Potency, µM (series often up to 114 µM), without a hit: at the top dose activity change, negative = inhibition, actives largely listed as inhibitors. 3% of 360,000 active. AID 485364; note: potency is the fitted concentration of half-maximal effect; % is set by controls: 0 for no effect and ±100 for the full control effect; nearly all actives have a fitted effect of over 60% in size
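First, TGR (20 nM dispensed) and NADPH were mixed with compound. Second, a 15 min room-temperature incubation followed. Third, further NADPH and then DTNB were added to start the reaction. Finally, TNB absorbance was monitored kinetically.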
Giardia FBPA inh: inhibitors of Giardia lamblia fructose-1,6-bisphosphate aldolase. Potency, µM (series often up to 59.6 µM), for inactives: at the highest dose activity, negative = inhibition, actives largely listed as inhibitors. purified Giardia FBPA. AID 2451. A8B2U2. 0.71% of 290,000 active; note: potency is the fitted concentration of half-maximal effect; % is set by controls: 0 for no effect and ±100 for the full control effect; nearly all actives have a fitted effect of over 55% in size
Target sequence (A8B2U2 whole entry, looked up): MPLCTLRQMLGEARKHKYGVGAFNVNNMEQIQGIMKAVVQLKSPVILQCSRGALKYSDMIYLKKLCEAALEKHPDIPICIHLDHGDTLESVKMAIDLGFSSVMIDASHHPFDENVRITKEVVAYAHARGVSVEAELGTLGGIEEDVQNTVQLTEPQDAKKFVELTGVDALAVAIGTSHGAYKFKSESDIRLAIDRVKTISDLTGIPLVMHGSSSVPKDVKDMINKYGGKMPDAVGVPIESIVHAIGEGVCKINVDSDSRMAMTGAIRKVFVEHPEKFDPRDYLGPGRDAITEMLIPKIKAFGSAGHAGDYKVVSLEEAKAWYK
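40 nM FBPA preincubated 10 min at RT with compound (up to 57.5 uM final), then substrate plus GAPDH/TPI/NAD/arsenate coupling and diaphorase/resazurin added. Fluorescence read after 20 min at RT, 525/598 nm.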
* hit, by the source's call; [ ] = remark or other dose. Unless noted, calls come from the whole dose curve; as a rule, active = well fitted curve in the direction sought with a large enough effect; inconclusive = small, poorly fitted or top-dose-only effect, or another doubt; inactive = no such curve, though single readings can be large; an effect the other way counts as inactive or inconclusive.

Cc1ccc(C2=NN(C(=O)c3ccco3)C(O)(C(F)(F)F)C2)cc1 (configuration not stated) was read as Shiga toxin inh 37*, CHX counter 14*, Tb PYK inh -2%, LmPK inh 13%, Sm TGR inh -23% and Giardia FBPA inh -8%.
Screening C=CCn1c(-c2csc3ccccc23)n[nH]c1=S returned Shiga toxin inh -12, CHX counter -2, Tb PYK inh inconclusive, LmPK inh 11µM*, Sm TGR inh -31% and Giardia FBPA inh -8%.
Screening COc1ccc(NC(=O)COc2cccc(-n3cnnn3)c2)cc1 returned Shiga toxin inh -9, CHX counter -4, Tb PYK inh 4%, LmPK inh 0% and Sm TGR inh 8%.
Cc1[nH]c2ccccc2c1CC#N was read as Shiga toxin inh 16, CHX counter 1, Tb PYK inh -7%, LmPK inh -1%, Sm TGR inh -36% and Giardia FBPA inh -18%.
Cn1c(=O)c2sccc2n2c(CCCC(=O)Nc3ccc(F)c(F)c3)nnc12 was read as Tb PYK inh -2% and Sm TGR inh -1%.
For O=C(Nc1nc2ccc(Cl)cc2s1)C1CC1 the results were Tb PYK inh 1%.
Screening COC(=O)C[C@@](O)(CCC(C)(C)O)C(=O)O[C@@H]1C(OC)=C[C@]23CCCN2CCc2cc4c(cc2[C@@H]13)OCO4 returned Shiga toxin inh -12, CHX counter -9 and Giardia FBPA inh -3%.
CCn1c(C)nc2cc(C(=O)N/N=C/c3cccc(OC)c3O)ccc21 was read as Shiga toxin inh 60*, CHX counter 18, Tb PYK inh -5%, LmPK inh 1% and Giardia FBPA inh 8%.
COc1ccccc1CNC(=O)Cc1c[nH]c2ccccc12 was read as Shiga toxin inh 25, CHX counter -3, Tb PYK inh -2%, LmPK inh 0%, Sm TGR inh -8% and Giardia FBPA inh 7%.
Screening Cc1ccc(C)n1-c1ccc(-c2ccn[nH]2)cc1 returned Shiga toxin inh 71*, CHX counter 36*, Tb PYK inh 1%, LmPK inh 5%, Sm TGR inh -25% and Giardia FBPA inh 0%.
O=C(Nc1nc2c(s1)CCCC2)c1cc(-c2ccncc2)nc2ccccc12 was read as Shiga toxin inh -2, CHX counter 2, Tb PYK inh -1%, LmPK inh 3%, Sm TGR inh -6% and Giardia FBPA inh -2%.
CC1(C)C(O)C=C[C@@]2(C)C1CC(=O)O[C@@]1(C)C3=CC(=O)OC(c4ccoc4)[C@]3(C)CCC21 (some centres not stated) was read as Giardia FBPA inh 4%.
`CC1CCCCN1C(=O)COC(=O)c1n[nH]c2ccccc12` (configuration not stated) gave Shiga toxin inh 57, CHX counter 58*, Tb PYK inh 5%, LmPK inh -13%, Sm TGR inh 10% and Giardia FBPA inh 0%.
CCOc1ccc(NC(=O)CC2C(=O)N(c3cccc(C)c3)C(=O)N2Cc2ccco2)cc1 (configuration not stated) was read as Tb PYK inh -5% and Sm TGR inh inconclusive.
For CCN(CC)C(=O)Cn1cc(SCC(=O)Nc2cc(OC)ccc2OC)c2ccccc21 the results were Tb PYK inh 2% and Sm TGR inh 2%.
Screening CNC(=O)c1c(NC(=O)/C=C/c2ccccc2)sc2c1CCC2 returned Tb PYK inh 0% and Sm TGR inh 35µM*.
For Cc1cccc(-c2nc(C#N)c(NCC3CCCO3)o2)c1 (configuration not stated) the results were Shiga toxin inh 89*, CHX counter 44*, Tb PYK inh 0%, LmPK inh 2%, Sm TGR inh -15% and Giardia FBPA inh 2%.
For Cc1ccc(-n2nc3c(=O)n(CC(=O)Nc4ccccc4F)nc(C)c3c2C)c(C)c1 the results were Tb PYK inh -4% and Sm TGR inh 3%.
CCOc1ccc(NC(=O)Nc2cnccn2)cc1 was read as Shiga toxin inh 59, CHX counter 16*, Tb PYK inh -2%, LmPK inh 0%, Sm TGR inh 1% and Giardia FBPA inh 0%.
